The source of these data is PubChem BioAssay (NCATS).

The test system of assay [1] is CRL-7250. The assay can be described thus: Cytotoxic Profiling of Annotated Libraries Using Quantitative High-Throughput Screening (AID 1296008). Also: nearly all actives have a fitted effect of over 60% in size. Also: potency is read from the fitted curve at half-maximal effect. As to max response: % is scaled to controls: 0 for no effect and ±100 for the full control effect. Particulars: Five cell lines viability, CellTiter-Glo ATP luminescence, 48-72 h; max response: active compounds read low. In a few lines: (§1)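 Cells exposed to compounds for 48 or 72 hr at 37 degrees Celsius. Viability read as ATP-coupled luminescence with CellTiter-Glo after 10 min at room temperature.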
For orientation: In ATP-based viability assays light output follows the ATP content of the culture.

For assay [2], the system named is HEK293. Described as above. The following applies: Five cell lines viability, CellTiter-Glo ATP luminescence, 48-72 h; max response: active compounds read low. In a few lines: as §1
In assay [3] the test system is HaCat. The assay is described as above. Particulars: Five cell lines viability, CellTiter-Glo ATP luminescence, 48-72 h; max response: active compounds read low. In outline:
as §1

Assay [4] has as its system KB-3-1. Described as above. Particulars: Five cell lines viability, CellTiter-Glo ATP luminescence, 48-72 h; max response: active compounds read low. In outline: as §1
For assay [5], the system named is HEK293T. The assay can be described thus: qHTS assay to identify novel small-molecules to repurpose for Merkel cell carcinoma treatment (AID 1296009). Also: nearly all actives have a fitted effect of over 60% in size. Also: potency is read from the fitted curve at half-maximal effect. The following applies: MCC and control cell lines, CellTiter-Glo viability, 72 h; at 44.8 µM (top of the series). In a few lines: (§2)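 Cells were treated for 72 hr at 37 degree celsius with compounds in 8- or 11-point dose response. Viability was read by CellTiter-Glo luminescence, normalized to no-cell (cytotoxicity) and DMSO controls.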
In general terms: In qHTS, concentration-response curves come from the screen itself.

Assay [6] deals with MCC-13. The assay is described as above. The following applies: MCC and control cell lines, CellTiter-Glo viability, 72 h; series mostly up to 46 µM. In outline: as §2
The test system of assay [7] is WaGa. Described as above. Particulars: MCC and control cell lines, CellTiter-Glo viability, 72 h; series mostly up to 46 µM. In outline:
as §2

Assay [8] deals with HACAT. The description is as above. The following applies: MCC and control cell lines, CellTiter-Glo viability, 72 h; at 44.8 µM (top of the series) unless noted. In outline: as §2
The subject of assay [9] is MCC-26. The assay is described as above. Particulars: MCC and control cell lines, CellTiter-Glo viability, 72 h; series mostly up to 46 µM. In a few lines:
as §2

Assay [10] concerns MKL-1. Described as above. The following applies: MCC and control cell lines, CellTiter-Glo viability, 72 h; series mostly up to 46 µM. In a few lines:
as §2

Assay [11] has as its system MKL-2. The assay is described as above. The following applies: MCC and control cell lines, CellTiter-Glo viability, 72 h; series mostly up to 46 µM. In outline: as §2
In assay [12] the test system is NIH3T3. Described as above. The following applies: MCC and control cell lines, CellTiter-Glo viability, 72 h; at 44.8 µM (top of the series) unless noted. In outline: as §2
Assay [13] relates to UISO. The description is as above. The following applies: MCC and control cell lines, CellTiter-Glo viability, 72 h; series mostly up to 46 µM. In outline: as §2
Assay [14] deals with C33A. The assay can be described thus: Primary qHTS to identify gynecologic anti-cancer compounds using libraries of approved drugs and bioactive compounds (AID 1345084). Also: nearly all actives have a fitted effect of over 55% in size. Also: potency is read from the fitted curve at half-maximal effect. Particulars: Gynecologic cancer cell panel viability, ATPlite luminescence, 48 h; series mostly up to 57.5 µM. In a few lines:
(§3)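 ATP-based viability (ATPlite), 1,000 cells/well, 16 h pre-incubation, 48 h compound at 37 C, 5% CO2, 15 min RT before read.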

For assay [15], the system named is CAOV3. The assay is described as above. Particulars: Gynecologic cancer cell panel viability, ATPlite luminescence, 48 h; series mostly up to 57.5 µM. In outline: as §3
The subject of assay [16] is CASKI. The assay is described as above. The following applies: Gynecologic cancer cell panel viability, ATPlite luminescence, 48 h; series mostly up to 57.5 µM. In a few lines: as §3
The subject of assay [17] is NIH3T3. The assay can be described thus: Cytotoxic Profiling of Annotated Libraries Using Quantitative High-Throughput Screening (AID 1296008). Also: nearly all actives have a fitted effect of over 60% in size. Also: potency is read from the fitted curve at half-maximal effect. As to max response: % is scaled to controls: 0 for no effect and ±100 for the full control effect. Particulars: Five cell lines viability, CellTiter-Glo ATP luminescence, 48-72 h; max response: active compounds read low. In a few lines:
as §1

Assay [18] concerns TAB113. The assay can be described thus: qHTS profiling for inhibitors of Plasmodium falciparum proliferation (AID 504749).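 Also: 0% = DMSO vehicle and full inhibition = artemisinin control; nearly all actives have a fitted effect of over 60% in size.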 Particulars: P. falciparum in erythrocytes, SYBR Green DNA, 72 h; series mostly up to 28.7 µM. In outline:
(§4)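 P. falciparum-infected erythrocytes (0.3% parasitemia, 2.5% hematocrit) incubated with compound 72 h at 37 C, 5% CO2. Parasite DNA detected by SYBR Green after lysis, overnight at room temperature; normalised to 0.29 uM artemisinin and DMSO.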

For assay [19], the system named is TAB165. The description is as above. The following applies: P. falciparum in erythrocytes, SYBR Green DNA, 72 h; series mostly up to 28.7 µM. In a few lines:
as §4

Assay [20] concerns W2. The assay is described as above. Particulars: P. falciparum in erythrocytes, SYBR Green DNA, 72 h; series mostly up to 28.7 µM. In a few lines: as §4

The structures appear in SMILES notation. “And” between values parts separate entries of the source, which are not always exact repeats. Equal values may be shown once. Results filed as inconclusive are left out. Values without a mark were called inactive. The source made the active and inactive calls. Calls follow the shape of the dose curve; as a rule, active = well fitted curve in the direction sought with a large enough effect; inconclusive = small, poorly fitted or top-dose-only effect, or another doubt; inactive = no such curve, though single readings can be large; an effect the other way counts as inactive or inconclusive.

As for `O=c1c(O)c(-c2ccc(O)cc2)oc2cc(O)cc(O)c12`, the compound was classed as inactive in assay [1], in assay [2], in assay [4] and in assay [5]. Also, the max response in assay [3] was -4.55%. Further, the Potency result in assay [6] was “inactive”. Also, the Potency in assay [7] is 3.72 µM (active).

Consider `Cn1c(N2CCCCS2(=O)=O)nc(C(=O)NCc2ccc(F)cc2)c(O)c1=O`, for which the max response in [1] is -1.04% and -2.16%; in assay [2], -2.82% and 1.1%; in [4], 0.163% and -14.6%. In addition, the result in [3], in assay [8] and in [12] was inactive. Moreover, the Potency entry in assay [6], in assay [9], in [10], in [11], in assay [13] and in assay [7] was “inactive” each time. Moreover, the Potency entry in [14], in assay [15] and in [16] was “inactive” in each case.

With `CC(C)n1nc(-c2ccc3oc(N)nc3c2)c2c(N)ncnc21`, the Potency in [1] was 1 nM (active) and 58 nM (active); in [2], 1.7 nM (active) and 82 nM (active); in [3], 3.26 µM (active); in [4] it was 7.4 nM (active) and 116 nM (active); in assay [17], 5.3 nM (active) and 259 nM (active); in assay [13], 0.0264 µM (active). In addition, in assay [16], the Potency is 2.24 µM (active).

Turning to `O=C(O)c1c(Cl)c(Cl)c(Cl)c(Cl)c1-c1c2cc(I)c(=O)c(I)c-2oc2c(I)c(O)c(I)cc12`, the Potency entry in [18], in assay [19], in assay [20] and in assay [13] was “inactive” each time. The values for the max response in assay [1], in [2] and in assay [17] were -20.2%, -16.1% and -19.3%, respectively. For the same compound, the call in assay [3] and in assay [8] was inactive.

As to `O=C1NC(=O)C(=Cc2ccc3c(c2)OC(F)(F)O3)S1`, the max response in assay [1] is -15.6%; in assay [2], -24.8%; in assay [3], -0.402%; in [17], -19.2%. The Potency entry in [6], in [9], in [10], in assay [11] and in assay [13] was “inactive” throughout.

Regarding `CCc1ccc(OCc2ccccc2C(=O)Nc2ccc3nc(C)cc(N)c3c2)cc1`, the Potency is 10.5 µM (active) in assay [1]; 8.33 µM (active) in assay [2]; 11.8 µM (active) in assay [3]; 9.35 µM (active) in assay [17]; 18.7 µM (active) in assay [6].

For the compound `O=C(Nc1cccc(Br)c1)c1cccc(S(=O)(=O)N2CCCCCC2)c1`, the Potency is 23.1 µM (active) in assay [1]; 13.2 µM (active) and 9.2 µM (active) in assay [2]. The max response in assay [3] was 4.06% and -1.39%; in [17], -21.3%. Also, the Potency entry in [6], in assay [9], in assay [10], in [11], in assay [7] and in assay [15] was “inactive” in each case.

On to `COc1cc2nc(-c3ccc(N4CCN(C)CC4)cc3)nc(NCCN3CCOCC3)c2cc1OC`, for which the Potency in assay [1] was 1.66 µM (active); in assay [2] it was 5.8 µM (active); in [3] it was 0.935 µM (active); in [4], 66.2 nM (active); in [6], 9.35 µM (active); in assay [10], 0.0235 µM (active). The Potency is 0.105 µM (active) in assay [11], 0.118 µM (active) in assay [13] and 0.118 µM (active) in assay [7]. Besides, the Potency result in assay [14] is “inactive”.

In the case of `Oc1ccc(C2CCN(c3ccnc4ccccc34)CC2)cc1O`, the Potency is 4.69 µM (active) in assay [1] and 13.2 µM (active) in [2]. Also, the results for the max response in [3] and in assay [17] were -4.14% and -5.13%, respectively. The Potency entry in assay [6], in assay [9] and in assay [13] was “inactive” each time.

For `CO[C@@H](C(=O)N1Cc2[nH]nc(NC(=O)c3ccc(N4CCN(C)CC4)cc3)c2C1)c1ccccc1`, the Potency is 5.26 µM (active) in assay [1]; 4.18 µM (active) in assay [2]; 2.35 µM (active) in assay [3]; 11800 nM (active) in assay [4]; 14.8 µM (active) in [17]. Besides, the Potency result in [11] and in assay [13] was “inactive” throughout.
